From PubChem
The list is not random: actives were taken first. Their share in the collection is about 17%.
TDP1 cell noCPT = qHTS for Inhibitors of human tyrosyl-DNA phosphodiesterase 1 (TDP1): qHTS in cells in absence of CPT; DT40 Tdp1-/- hTDP1 cells, no CPT, ATP luminescence, 48 h; Potency, µM (series often up to 46.2 µM), most hits filed as inhibitors; 15% of 420,000 active; AID 686978, 2013; further: nearly all actives have a fitted effect of over 55% in size
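Seeded 400 DT40-hTDP1 cells/well (vehicle DMSO, no 20 nM CPT); pinned compounds; ≥48 hr at 37 °C; CellTiter-Glo luminescence as viability measure.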
ClpP mod = qHTS Assay for Activators of ClpP. ATP-dependent Clp protease proteolytic subunit (Bacillus subtilis (strain 168)), P80244. purified B. subtilis ClpP, FRET peptide cleavage, 20 min. 1.9% of 340,000 active. Potency, µM (doses to about 57.5 µM); active means well fitted falling curve with a large enough effect; inconclusive means small, poorly fitted or top-dose-only effect; inactive means no such curve, though single readings can be large or run the other way; further: the source files actives as falling curves though it sought activators and does not explain the sign; nearly all actives have a fitted effect of over 65% in size
Target sequence (P80244 whole entry, looked up): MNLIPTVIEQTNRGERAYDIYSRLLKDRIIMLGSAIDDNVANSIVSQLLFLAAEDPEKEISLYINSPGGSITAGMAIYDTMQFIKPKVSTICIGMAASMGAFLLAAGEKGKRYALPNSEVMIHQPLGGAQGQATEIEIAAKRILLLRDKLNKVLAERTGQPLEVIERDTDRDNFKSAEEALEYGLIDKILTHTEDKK
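ClpP 10 microg/mL final, pH 8 Tris/KCl buffer with BSA, glycerol, Tween-20; compound pinned in; FRET-FV substrate; RT 20 min; Ex320/Em430; ΔFRET vs ADEP 5.8 microM, DMSO, no enzyme.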
TDP1 cell CPT = qHTS for Inhibitors of human tyrosyl-DNA phosphodiesterase 1 (TDP1): qHTS in cells in presence of CPT; chicken DT40 Tdp1-/-;hTDP1 cells + 20 nM CPT, ATP luminescence, 48 h; Potency, µM (series often up to 46.2 µM), usual class: inhibitors; 12% of 420,000 active; AID 686979, 2013; further: nearly all actives have a fitted effect of over 55% in size
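Chicken DT40 Tdp1-/- cells complemented with human TDP1, 400 cells/well, exposed to compounds plus 20 nM camptothecin for at least 48 h at 37 C; viability read as ATP content by CellTiter-Glo luminescence.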
TDP1 block = qHTS Assay for Inhibitors of Tyrosyl-DNA Phosphodiesterase (TDP1); 0.28% of 350,000 active; AID 485290, 2010; recombinant TDP1, AlphaScreen DNA substrate cleavage; Tyrosyl-DNA phosphodiesterase 1 (Homo sapiens), Q9NUW8; Potency, µM (doses to about 130 µM), hits mostly inhibitors; further: nearly all actives have a fitted effect of over 40% in size
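Steps: enzyme plus compound, 15 min RT; add biotin/phosphotyrosine-FITC oligonucleotide (15 nM final), react 5 min; add donor/acceptor beads (10 ug/ml final), 10 min; read AlphaScreen. Tdp1 at 1 nM final.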
Large screens that a line does not name were inactive. Unless noted, the call rests on the fitted dose curve; in most records, active means well fitted curve in the direction sought with a large enough effect; inconclusive means small, poorly fitted or top-dose-only effect, or another doubt; inactive means no such curve, though single readings can be large; an effect the other way counts as inactive or inconclusive.

COc1ccccc1OCC(=O)NNC(=O)CCCC(=O)NNC(=O)COc1ccccc1OC	none (no result: TDP1 block)
COc1ccc(CNC(=O)CSc2nc(-c3ccccc3)cc(-c3cccs3)c2C#N)cc1	TDP1 cell noCPT inconclusive, ClpP mod inconclusive, TDP1 cell CPT 14.6µM
CCOc1ccc(S(=O)(=O)NCCC(=O)NC2CCCCC2)cc1	none (no result: TDP1 block)
CCCc1cc(=O)[nH]c(SCC(=O)N2N=C(c3ccc(Cl)cc3)CC2c2ccco2)n1 (configuration not stated)	TDP1 cell noCPT inconclusive, TDP1 cell CPT inconclusive
Cc1noc(C)c1C(=O)N1CCC[C@@]2(CCN(c3cccc(-c4ccccc4)c3)C2)C1	TDP1 cell noCPT 18µM, TDP1 cell CPT 16µM (no result: ClpP mod, TDP1 block)
COc1ccc(CCNC(=O)c2ccc3c(c2)CCN3S(=O)(=O)c2ccc(C)cc2)cc1	TDP1 cell noCPT 10.3µM, TDP1 cell CPT inconclusive
COc1ccc(N2CCN(C(=O)CNC(=O)c3cccc(Br)c3)CC2)cc1	TDP1 cell noCPT 15µM, TDP1 cell CPT inconclusive (no result: ClpP mod)
COC(=O)CN(c1ccccc1OC)S(=O)(=O)c1ccccc1	none
CS(=O)(=O)Nc1cccc(NC(=O)C2Cc3c(-c4ccco4)ccnc3O2)c1 (configuration not stated)	TDP1 cell noCPT 13µM, TDP1 cell CPT inconclusive (no result: TDP1 block)
COc1ccc(-c2nc(SCC(=O)NC3CCCC3)c(-c3ccc(C)cc3)[nH]2)cc1OC	TDP1 cell noCPT inconclusive, ClpP mod inconclusive, TDP1 cell CPT inconclusive
CCCNC(=O)Cc1c(C)n(C(=O)c2ccc(Cl)cc2)c2ccc(OC)cc12	TDP1 cell noCPT inconclusive, TDP1 cell CPT 21µM
CN(c1ccccc1)S(=O)(=O)c1cccc(NC(=O)c2cc(=O)c3ccccc3o2)c1	TDP1 cell noCPT 12µM, TDP1 cell CPT 16µM (no result: ClpP mod)
CCOc1ccc(S(=O)(=O)NC2=NCCCCC2)cc1	TDP1 cell noCPT inconclusive
Oc1ccc(C[C@H]2CNC(=S)N2CC2CCCN2C[C@H](Cc2ccc(O)cc2)N2C[C@H](Cc3ccc(O)cc3)N(CC3CCCCCC3)C2=S)cc1 (some centres not stated)	TDP1 cell noCPT 18µM, TDP1 cell CPT 23µM (no result: TDP1 block)
Cc1cc(Nc2ccc(F)cc2)nc(N)n1	none
CNc1ccccc1C(=O)OC(C)C(=O)Nc1ccc(Cl)cn1 (configuration not stated)	TDP1 cell noCPT inconclusive, ClpP mod 25.1µM, TDP1 cell CPT inconclusive (no result: TDP1 block)
CCOC(=O)[C@]12CCC=C1N(CCC1=CCCCC1)C(=O)[C@H](CC(=O)NCc1cccs1)C2	TDP1 cell noCPT inconclusive, TDP1 cell CPT inconclusive (no result: TDP1 block)
COc1ccc(C2/C(=C(/O)c3ccc(C)cc3)C(=O)C(=O)N2CCCN2CCOCC2)cc1 (configuration not stated)	none (no result: TDP1 block)
CC(=O)C1=NN(c2ccc(Cl)cc2)C(c2ccc3c(c2)OCO3)N(C(C)=O)N1C (configuration not stated)	TDP1 cell noCPT inconclusive, TDP1 cell CPT inconclusive
COc1ccc(-c2nc(-c3ccc(NC(=O)c4ccncc4)cc3)no2)cc1OC	TDP1 cell noCPT 7.3µM, TDP1 cell CPT 5.2µM
O=C(Nc1ccc(-c2csc(Nc3ccccc3)n2)cc1)c1cc([N+](=O)[O-])cc(C(F)(F)F)c1	TDP1 cell noCPT 18.4µM, TDP1 cell CPT inconclusive
Cc1cccc(CN2CCC(C(=O)Nc3ccc(-n4nc(C)cc4C)cc3)CC2)n1	TDP1 cell noCPT inconclusive, ClpP mod inconclusive, TDP1 cell CPT inconclusive
O=C1CCCN1CCCN1CC(C(=O)N(CCO)Cc2ccccc2)CCC1=O (configuration not stated)	ClpP mod 31.6µM
CCN1CCCC1CNC(=O)c1ccc2c(c1)N(Cc1ccccc1F)C(=O)c1ccccc1S2(=O)=O (configuration not stated)	none
CN(C(=O)CSc1cccc[n+]1[O-])c1ccccc1	none
C=C(C)CN=C1NN=C(c2cc(C)n(-c3ccc(C)cc3)c2C)CS1	TDP1 cell noCPT 12µM, TDP1 cell CPT 15µM
CCCCNC(=O)C[C@@H]1C[C@@]2(C(=O)OCC)CCC=C2N(CCC2=CCCCC2)C1=O	TDP1 cell noCPT inconclusive, TDP1 cell CPT 18.4µM (no result: TDP1 block)
Cc1ccc(S(=O)(=O)N2CCCC2)cc1C(=O)NCCOc1ccccc1	none
COc1ccc(C2c3c(nc(Cc4ccccc4)[nH]c3=O)Oc3ccc4ccccc4c32)cc1OC (configuration not stated)	none (no result: TDP1 cell noCPT, ClpP mod, TDP1 cell CPT)
Cc1cccc2cc(CN(CC3CCCO3)S(=O)(=O)c3ccccc3)c3nnnn3c12 (configuration not stated)	none (no result: TDP1 cell noCPT, ClpP mod, TDP1 cell CPT)
CCC(=O)N1c2ccc(S(=O)(=O)NCc3ccc(F)cc3)cc2CC1C (configuration not stated)	TDP1 cell noCPT 11.6µM, TDP1 cell CPT 14.6µM
O=C1c2ccccc2C(=O)c2c1ccc1c(=O)n(C3CCCCC3)[nH]c21	TDP1 cell noCPT 23.1µM, TDP1 cell CPT inconclusive
COc1cc(/C=C(\NC(=O)c2ccccc2)C(=O)N2CC3CC(C2)c2cccc(=O)n2C3)cc(OC)c1OC (configuration not stated)	none (no result: ClpP mod, TDP1 block)
Cc1ccc(/C=C2/NC(=O)N(Cc3ccccc3F)C2=O)s1	TDP1 cell CPT inconclusive
COc1ccc(Cl)cc1NC(=O)CN(C)C(=O)c1ccc(N2CCCCCC2)c([N+](=O)[O-])c1	TDP1 cell noCPT 23.1µM, TDP1 cell CPT 16.4µM
Cc1onc(-c2ccccc2)c1C(=O)NNC(=S)NC(=O)/C=C/c1ccccc1	TDP1 cell noCPT 18.4µM, TDP1 cell CPT 20.6µM
O=c1c(O)cccc2cc(O)c(O)c(O)c12	TDP1 cell noCPT 21µM, TDP1 cell CPT inconclusive (no result: TDP1 block)
COc1ccccc1N(CC(=O)Nc1ccc(Cc2ccncc2)cc1)S(=O)(=O)c1ccccc1	TDP1 cell noCPT inconclusive, TDP1 cell CPT 23µM (no result: ClpP mod, TDP1 block)
Cc1sc2ncnc(Sc3ccccc3C(=O)O)c2c1C	none (no result: ClpP mod)
Cc1ccc(S(=O)(=O)c2nc(-c3ccccc3Cl)oc2N(C)C)cc1	TDP1 cell noCPT 10µM, TDP1 cell CPT 7.3µM
COc1ccc(NC(=O)C(=O)NCCc2csc3nc(-c4ccccc4F)nn23)cc1OC	none
COc1ccc(C(=O)Cn2c(C(C)=O)nc3ccccc32)cc1	TDP1 cell noCPT 7.3µM, TDP1 cell CPT 15µM (no result: TDP1 block)
COc1ccc(N(CC(=O)Nc2ccc(C)c(C)c2)S(=O)(=O)c2ccc(C)cc2)cc1OC	none
COc1ccc(Cn2c(=S)[nH]c3cc(OC)c(OC)cc3c2=O)cc1	TDP1 cell noCPT inconclusive
COC(=O)/C=C/C(=O)N1CCN(c2ccccc2C)CC1	TDP1 cell noCPT 16µM, TDP1 cell CPT inconclusive
